Data on 19 compounds can be found in PubChem BioAssay (NCATS).

Assay [1] in a line: qHTS of pediatric cancer cell lines to identify multiple opportunities for drug repurposing: Confirmatory screen for A673 cells (AID 1347110).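 Note: cells exposed to compound for 48 h before the viability read; nearly all actives have a fitted effect of over 65% in size.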 An outline of the steps: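 Concentration-response curves came straight from titrations: 11 points (0.78 nM to 46 µM) for MIPE and several concentrations (0.59 nM to 46 µM) for NPC in primary, 11 points in follow-up. Readout: ATP luminescence at 48 h.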

A short description of assay [2]: qHTS of pediatric cancer cell lines to identify multiple opportunities for drug repurposing: Confirmatory screen for BT-12 cells (AID 1347112). Note: nearly all actives have a fitted effect of over 55% in size. The gist of the method:
(§1)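 Cells (500-1,000/well) in growth media were settled 5 h at 37 degrees C, then given compounds for 48 h. Viability was read as CellTiter-Glo luminescence. Primary runs used MIPE at 11 points (0.78 nM-46 µM) and NPC at 8 points (0.59 nM-46 µM); follow-ups used 11 points.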

The nature of assay [3]: qHTS of pediatric cancer cell lines to identify multiple opportunities for drug repurposing: Confirmatory screen for DAOY cells (AID 1347114). Note: nearly all actives have a fitted effect of over 65% in size. The gist of the method:
(§2)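 Viability measured as metabolically active cells via CellTiter-Glo luminescence following 48 hours of compound exposure, 11-point dilutions in confirmatory testing. 500-1,000 cells/well plated 5 hours before dosing; controls were DMSO and 2.3 µM bortezomib.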

Assay [4] can be described thus: qHTS of pediatric cancer cell lines to identify multiple opportunities for drug repurposing: Confirmatory screen for NB-EBc1 cells (AID 1347115).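 Note: cells exposed to compound for 48 h before the viability read; nearly all actives have a fitted effect of over 45% in size.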 An outline of the steps: as §1
Assay [5] is described as follows: qHTS of pediatric cancer cell lines to identify multiple opportunities for drug repurposing: Confirmatory screen for SJ-GBM2 cells (AID 1347116). Note: nearly all actives have a fitted effect of over 60% in size. An outline of the steps:
as §2

Assay [6] in a line: qHTS of pediatric cancer cell lines to identify multiple opportunities for drug repurposing: Confirmatory screen for MG 63 (6-TG R) cells (AID 1347119). Note: nearly all actives have a fitted effect of over 55% in size. An outline of the steps:
as §1

The nature of assay [7]: qHTS of pediatric cancer cell lines to identify multiple opportunities for drug repurposing: Confirmatory screen for control Hh wild type fibroblast cells (AID 1347121). Note: nearly all actives have a fitted effect of over 70% in size. The gist of the method: as §1
Assay [8] in a line: qHTS of pediatric cancer cell lines to identify multiple opportunities for drug repurposing: Confirmatory screen for SK-N-MC cells (AID 1347111).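 Note: cells exposed to compound for 48 h before the readout; nearly all actives have a fitted effect of over 70% in size.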 The gist of the method:
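Metabolically active cells were quantified by ATP-dependent luminescence (CellTiter-Glo, 15 min at room temperature) following 48 h treatment. Cells had been plated at 500-1,000 per well and settled for 5 h beforehand.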

A short description of assay [9]: qHTS of pediatric cancer cell lines to identify multiple opportunities for drug repurposing: Confirmatory screen for BT-37 cells (AID 1347117). Note: nearly all actives have a fitted effect of over 55% in size. An outline of the steps:
as §1

A short description of assay [10]: qHTS of pediatric cancer cell lines to identify multiple opportunities for drug repurposing: Confirmatory screen for TC32 cells (AID 1347118).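 Note: cells exposed to compound for 48 h before the read; nearly all actives have a fitted effect of over 65% in size.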 The gist of the method: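 TC32 cells, 500-1,000/well in growth medium, compound-treated 48 h at 37 °C; viability from CellTiter-Glo luminescence. Primary screen: MIPE 11-point (0.78 nM–46 µM final), NPC 8-point (0.59 nM–46 µM final); confirmatory at 11-point dilutions.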

Each structure is given as a SMILES string. Results filed as inconclusive are left out. Active and inactive are the calls of the source. Calls come from the whole dose curve; as a rule, active = well fitted curve in the direction sought with a large enough effect; inconclusive = small, poorly fitted or top-dose-only effect, or another doubt; inactive = no such curve, though single readings can be large; an effect the other way counts as inactive or inconclusive.
Potency is the fitted concentration of half-maximal effect.

Take `Nc1ccn([C@@H]2O[C@H](CO)[C@@H](O)C2O)c(=O)n1` (stereo partly specified): the Potency in assay [1] was 16.5 µM (active). Besides, the Potency entry in assay [2], in [3], in assay [4], in [5], in assay [6] and in assay [7] was “inactive” in each case.
Regarding `Cc1cc(C2CCCCC2)n(O)c(=O)c1`, the Potency was 11.7 µM (active) in [1]; 5.22 µM (active) in [8]; 16.5 µM (active) in assay [4]; 2.33 µM (active) in [9]; 4.65 µM (active) in assay [10]; 20.8 µM (active) in assay [6]. Moreover, the Potency entry in assay [5] was “inactive”.
In the case of `C=C(c1ccc(C(=O)O)cc1)c1cc2c(cc1C)C(C)(C)CCC2(C)C`, the Potency result in assay [1], in assay [2], in assay [3], in assay [4], in assay [9] and in [6] was “inactive” in each case. Also, the Potency result in [7] was “inactive”.
Regarding `Cc1c(C(=O)NN2CCCCC2)nn(-c2ccc(Cl)cc2Cl)c1-c1ccc(Cl)cc1`, the Potency was 20.8 µM (active) in assay [1], 7.37 µM (active) in assay [8], 23.3 µM (active) in assay [3] and 23.3 µM (active) in assay [10]. Further, the Potency entry in assay [5] and in assay [7] was “inactive” in each case.
Consider `O=C1c2c(O)cc(O)cc2OC(c2ccc(O)c(O)c2)C1O` (stereo unspecified), for which the Potency result in assay [1], in assay [8], in assay [2], in assay [3], in assay [4] and in [5] was “inactive” throughout. Besides, the Potency result in assay [9], in [10], in assay [6] and in [7] was “inactive” in each case.
Take `c1cnc2cc3c(cc2n1)C1CNCC3C1`: the Potency result in assay [1], in assay [8], in assay [2], in assay [3], in assay [4] and in [9] was “inactive” in each case. Besides, the Potency entry in [6] and in assay [7] was “inactive” throughout.
`CC1(C)C(=O)N(CCN2CCC(C(=O)c3ccc(F)cc3)CC2)c2ccccc21`: the Potency in assay [8] is 3.29 µM (active); in assay [10], 7.37 µM (active). In addition, the Potency entry in assay [3], in assay [9], in assay [6] and in assay [7] was “inactive” each time.
Take `COc1cc(C(C)=O)ccc1OCCCN1CCC(c2noc3cc(F)ccc23)CC1`: the Potency entry in assay [1], in assay [4], in assay [5], in assay [6] and in assay [7] was “inactive” in each case. Besides, the Potency in assay [10] is 20.8 µM (active).
Take `Clc1ccc(C(Cn2ccnc2)OCc2ccc(Sc3ccccc3)cc2)c(Cl)c1` (stereo unspecified): the Potency is 1.17 µM (active) in assay [1]; 18.5 µM (active) in [8]; 29.3 µM (active) in assay [2]; 18.5 µM (active) in assay [3]; 26.1 µM (active) in assay [9]; 10.4 µM (active) in assay [10]. Also, the Potency entry in assay [5] was “inactive”.
For `C[C@]12CCC(=O)C=C1CC[C@@H]1[C@H]2[C@@H](O)C[C@@]2(C)[C@H]1CC[C@]2(O)C(=O)CO`, the Potency entry in assay [1], in [2], in [3], in [4], in assay [5] and in assay [6] was “inactive” each time. Also, the Potency result in assay [7] was “inactive”.
Consider `CCc1nc(N)nc(N)c1-c1ccc(Cl)cc1`, for which the Potency in [1] is 0.329 µM (active); in assay [8], 1.31 µM (active); in assay [9] it was 5.22 µM (active); in [10] it was 2.93 µM (active). In assay [6], the Potency result is “inactive”.
For `CCN(CC)C(=S)SSC(=S)N(CC)CC`, the Potency in assay [1] was 0.522 µM (active); in assay [3], 9.27 µM (active); in [5], 1.31 µM (active); in assay [9] it was 0.414 µM (active); in [10], 0.293 µM (active). In addition, the Potency entry in assay [6] and in assay [7] was “inactive” in each case.
As to `Nc1nc(OCc2ccccc2)c2[nH]cnc2n1`, the Potency entry in assay [1], in [8], in assay [4], in assay [5], in [10] and in [7] was “inactive” throughout.
With `CC(C)C[C@H](NC(=O)[C@H](Cc1ccccc1)NC(=O)c1cnccn1)B(O)O`, the Potency is 0.0465 µM (active) in assay [1]; 0.0131 µM (active) in assay [8]; 0.0465 µM (active) in [2]; 0.0131 µM (active) in assay [3]; 0.0465 µM (active) in assay [4]; 0.0329 µM (active) in assay [5]. For the same compound, the Potency was 0.0465 µM (active) in assay [9], 0.0414 µM (active) in assay [10], 0.0208 µM (active) in [6] and 0.827 µM (active) in [7].
Turning to `O=C(NCC1CCCCN1)c1cc(OCC(F)(F)F)ccc1OCC(F)(F)F` (stereo unspecified), the figures for the Potency in assay [1], in [8] and in assay [10] were 1.31 µM (active), 7.37 µM (active) and 5.22 µM (active), respectively. In addition, the Potency result in assay [3], in assay [4], in assay [5], in assay [6] and in [7] was “inactive” in each case.
Consider `CC(=O)O[C@H]1C(=O)[C@@]2(C)C([C@H](OC(=O)c3ccccc3)[C@]3(O)C[C@H](OC(=O)[C@H](O)[C@@H](NC(=O)c4ccccc4)c4ccccc4)C(C)=C1C3(C)C)[C@]1(OC(C)=O)CO[C@@H]1C[C@@H]2O` (stereo partly specified), for which the Potency in assay [1] was 0.0147 µM (active); in assay [8], 0.0117 µM (active); in assay [10], 0.0104 µM (active); in [6], 0.0131 µM (active).
In the case of `CCOc1cc(CC(=O)N[C@@H](CC(C)C)c2ccccc2N2CCCCC2)ccc1C(=O)O`, the Potency result in assay [2], in assay [3], in [5], in [9], in [10] and in [7] was “inactive” in each case.
For the compound `Cc1ccc(Nc2nccc(N(C)c3ccc4c(C)n(C)nc4c3)n2)cc1S(N)(=O)=O`, the Potency in assay [8] was 18.5 µM (active). Further, the Potency result in assay [9] and in assay [6] was “inactive” throughout.
With `Cc1ccc(NC(=O)c2ccc(CN3CCN(C)CC3)cc2)cc1Nc1nccc(-c2cccnc2)n1`, the Potency entry in assay [1], in assay [4], in assay [5], in [6] and in assay [7] was “inactive” throughout. In assay [3], the Potency is 16.5 µM (active).
